Rows were chosen to be rich in hits. Some 9.5% of all compounds tested hit in one or more screens of this group.
ALDH1A1 block – blocks purified human ALDH1A1 activity; P00352; Purified ALDH1A1, NADH fluorescence, propionaldehyde substrate; Potency, µM (highest dose often 75.3 µM), for the others: at the highest dose activity, negative = inhibition, usual class: inhibitors; actives 7.3% (n = 220,000); active means well fitted inhibition curve with a large enough effect, not every such curve was filed as active; inconclusive means small, poorly fitted or top-dose-only effect, or another doubt; inactive means no such curve, though single readings can be large or run the other way;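 further: plate controls were no enzyme wells and a reference inhibitor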
Tau fibril ThT – inhibitors of human tau fibril formation, thioflavin T binding; P10636; recombinant tau K18 P301L, heparin-induced fibrillization, ThT fluorescence; Potency, µM (top dose mostly 57.4 µM), for inactives: top-dose activity, negative = inhibition, hits mostly inhibitors; actives 2.1% (n = 270,000); AID 1460; further: nearly all actives have a fitted effect of over 55% in size
Target sequence (P10636 561-689 P618L limits assumed): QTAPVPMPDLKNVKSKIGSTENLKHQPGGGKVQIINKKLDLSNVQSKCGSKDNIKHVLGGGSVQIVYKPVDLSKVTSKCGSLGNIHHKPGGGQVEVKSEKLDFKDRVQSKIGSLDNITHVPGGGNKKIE
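Heparin-induced (20 uM) aggregation of recombinant human K18 P301L tau, 15 uM unlabeled with 0.24 uM labeled, pH 7 acetate buffer, 6 hr at 37 C with compound. Fibrils quantified by 30 uM ThT fluorescence after 1 hr ambient incubation.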
Tau fibril FP – tau fibrillization inhibition (FP) | K18 P301L tau heparin fibrillization, Alexa594 FP, 6 h | Potency, µM (series often up to 57.7 µM), inactives show at the highest dose activity, negative = inhibition, hits mostly inhibitors | actives 0.39% (n = 280,000) | AID 1468; further: nearly all actives have a fitted effect of over 55% in size
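Compound effects on tau fibrillization are measured by Alexa 594 fluorescence polarization (ex 555, em 632 nm). K18 P301L tau is used at 15 uM with 0.24 uM labeled tracer, and 20 uM heparin induces aggregation over 6 hr at 37 C.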
HPGD inh – HPGD (human) dehydrogenase inhibition; actives 4.3% (n = 150,000); P15428; Potency, µM, for inactives: at the top dose activity change, negative = inhibition, hits mostly inhibitors; purified HPGD, NADH fluorescence kinetic, PGE2 substrate; active means well fitted inhibition curve with a large enough effect, not every such curve was filed as active; inconclusive means small, poorly fitted or top-dose-only effect, or another doubt; inactive means no such curve, though single readings can be large or run the other way
Target sequence (P15428 whole entry, looked up): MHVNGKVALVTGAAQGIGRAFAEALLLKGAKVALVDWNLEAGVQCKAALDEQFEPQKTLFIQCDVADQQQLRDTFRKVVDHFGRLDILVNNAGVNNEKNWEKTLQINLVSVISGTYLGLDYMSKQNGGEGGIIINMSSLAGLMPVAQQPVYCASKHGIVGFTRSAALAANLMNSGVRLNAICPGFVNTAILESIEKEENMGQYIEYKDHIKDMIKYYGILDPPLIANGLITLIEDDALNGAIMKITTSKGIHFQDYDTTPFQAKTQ
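20 nM HPGD preincubated 15 min at room temperature with compound in 50 mM Tris-HCl pH 8, 0.01% Tween 20. Started with 1 mM NAD+ and 30 uM prostaglandin E2; NADH fluorescence (360/450 nm) read 5 times over 30-s intervals, last minus first.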
Tau fluor counter – counter-screen for tau fibril formation inhibitors. tau K18 P301L (four-repeat tau fragment) Alexa594 fluorescence, heparin fibrillization. Potency, µM (highest dose often 57.7 µM), without a hit: top-dose activity change, negative = decrease. actives 0.93% (n = 280,000). AID 1463; further: nearly all actives have a fitted effect of over 55% in size
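Human K18 P301L tau (15 uM unlabeled plus 0.24 uM Alexa 594-labeled, final) in 100 mM sodium acetate pH 7 was mixed with compound and 20 uM heparin and incubated 6 hr at 37 C.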
NPSR antag – neuropeptide S receptor (human) antagonism, cAMP; AID 1461; actives 1% (n = 220,000); CHO-NPSR cells, cAMP TR-FRET, antagonist mode; Potency, µM (titrated, usually from 38.3 µM), for inactives: at the highest dose activity change, negative = inhibition, actives largely listed as inhibitors; Q6W5P4; further: nearly all actives have a fitted effect of over 50% in size
Starred values were filed as active, the others as inactive; ? = inconclusive; · = not tested or not shown; [ ] = dose if it differs, or a comment. Unless noted, the call rests on the fitted dose curve; in most records, active means well fitted curve in the direction sought with a large enough effect; inconclusive means small, poorly fitted or top-dose-only effect, or another doubt; inactive means no such curve, though single readings can be large; an effect the other way counts as inactive or inconclusive. Unless noted, on the % scale 0 is the no-effect control and ±100 the full control effect; potency means the concentration at half of the fitted maximal effect.

SMILES	ALDH1A1 block	Tau fibril ThT	Tau fibril FP	HPGD inh	Tau fluor counter	NPSR antag
O=C(NCCC1=CCCCC1)C1CCN(S(=O)(=O)c2cccs2)CC1	13µM*	-6%	-3%	-2%	-11%	-15%[46.1 µM]
O=C(Cc1ccccc1)Nc1ccccc1CO	?	-6%	-2%	14µM*	-10%	-13%[46.1 µM]
O=C(C[N+]1(CC#Cc2ccccc2)CCOCC1)c1ccccc1	4.5µM*	-8%	2%	·	-11%	-1%
CCCC(CCC)C(=O)Nc1c[nH]c(=O)[nH]c1=O	6%	-11%	-1%	-8%	-5%	-2%[46.1 µM]
CCCCN(c1ccccc1)c1ncnc2nc[nH]c12	11µM*	3%	-3%	-11%	-5%	-11%
Cc1cccc(Nc2nc(-c3ccccc3)nc3ccccc23)c1	·	-9%	8.9µM*	·	6.3µM*[quencher]	·
C/C=C/c1ccc(OCCCn2cncn2)c(OC)c1	-7%	-9%	-15%	-11%	-7%	-5%[46.1 µM]
O=C(CSc1c2c(nc3ccc(Cl)cc13)CCCC2)N1CCN(c2ccc(Cl)cc2)CC1	·	?	-11%	·	-15%	·
Cc1cccc(-n2cc(CN(C)Cc3nccn3C)c(-c3cccc(F)c3)n2)c1	?	-11%	8%	·	-7%	?
CNC(=S)N1N=C(c2ccc(OC)cc2)CC1c1ccc(N(C)C)cc1 (centres undefined)	-13%	-10%	?	-15%	?	-30%[46.1 µM]
O=C(CCCc1ccccc1)NC1CC(=O)N(c2ccc(Cl)cc2)C1 (centres undefined)	·	-9%	-1%	·	-17%	·
CC1(C)CC(=O)C=C(NNC(=O)C2CCCCC2)C1	13µM*	-9%	-1%	15%	-10%	-10%[46.1 µM]
C=CCn1c(O)c(N=NC(=O)CNC(=O)/C=C/c2ccco2)c2ccccc21	10µM*	20µM*	-5%	-17%	-11%	-13%[46.1 µM]
COC(=O)C1=C(C)NC(=O)NC1c1ccc(-c2ccc(F)cc2)o1 (centres undefined)	-8%	-6%	2%	·	-3%	0%
CC(C)c1nnc(NC(=O)C2CCCO2)s1 (centres undefined)	3.8µM*	-11%	-8%	·	-13%	-7%
COc1cccc(C(Nc2ccccn2)c2oc(CO)cc(=O)c2O)c1 (centres undefined)	?	?	?	·	-9%	9%
Cc1c(C(=O)O)cccc1-n1c(C)cc(C=O)c1C	22µM*	-1%	-4%	·	-3%	10%
Cc1ccc(OCc2nnc(N)s2)cc1C	·	·	3%	·	-11%	14%
COc1ccc(Cl)cc1NC(=S)NCCc1c[nH]c2ccccc12	-1%	?	5%	-11%	22µM*[quencher]	?
CC(=O)N(C1=C(O)c2ccccc2C(=O)C1=O)C1CCCCC1	10µM*	-23%	4%	-26%	-15%	-14%[46.1 µM]
O=C(COC(=O)c1ccc([N+](=O)[O-])s1)NC(=O)NCc1ccccc1	7.1µM*	?	9%	·	?	0%
O=C1CN(C(=O)COC(=O)CCNS(=O)(=O)c2ccc(Cl)cc2)c2ccccc2N1	·	-9%	-2%	·	-15%	8%
Cc1cc(C)n(S(=O)(=O)c2ccccc2)n1	·	·	2%[0.473 µM]	·	-31%[0.473 µM]	12%
O=C(CSc1nnc(-c2ccncc2)n1Cc1ccco1)OC1CCCCC1	?	-7%	5%	-24%	-5%	-6%[46.1 µM]
COc1ccc2c(c1)Cc1sc(NC(=O)c3ccccc3C)nc1-2	·	?	-11%	·	?	·
COc1cccc(C(=O)Nc2c3c(nn2-c2ccc(Cl)cc2)CS(=O)(=O)C3)c1	·	-4%	-4%	·	-9%	·
COCCCNC(=O)c1ccc(-n2c(-c3ccccc3)cc3c2CCC(C)C3)cc1 (centres undefined)	·	15%	13µM*	·	-23%	·
